Reference: PubChem BioAssay (Tox21)
Inconclusive results are not listed. The source made the active and inactive calls. Unless noted, the call rests on the fitted dose curve.

Assays:
[1] = Nuclear factor erythroid 2-related factor 2/antioxidant responsive element (Nrf2/ARE) small molecule agonists: qHTS cell viability counter screen in human keratinocytes (AID 1919968; active means well fitted curve in the direction sought with a large enough effect in the repeat runs; an effect the other way counts as inactive or inconclusive; further: nearly all actives have a fitted effect of over 55% in size; further: potency means the concentration at half of the fitted maximal effect)
How it was run: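 HaCaT ARE reporter line, 1,500 cells/well; 5 h settle, 37 C/5% CO2; cpd in DMSO pinned; 23 h exposure; CellTiter-Fluor, 1 h; fluorescence.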

[2] = Nuclear factor erythroid 2-related factor 2/antioxidant responsive element (Nrf2/ARE) small molecule agonists: luciferase reporter gene qHTS assay in human keratinocytes (AID 1919969); further: nearly all actives have a fitted effect of over 35% in size
[3] = biological target: Gonadotropin-releasing hormone receptor (Homo sapiens) (UniProt P30968); assay: Human gonadotropin-releasing hormone receptor (GnRHR) small molecule agonists, calcium flux assay in GnRHR-HEK293 cells (AID 1920063); further: nearly all actives have a fitted effect of over 35% in size
How it was run: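 GnRHR-HEK293, 1500 cells/well, 18 h 37 C/5% CO2; Ca dye 1 h 37 C; cpd pinned (DMSO), agonist mode; kinetic FL 480/540, 3 min, 1 s reads; 15 conc, n=3.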

[4] = biological target: KiSS-1 receptor (Homo sapiens) (UniProt Q969F8); assay: Human kisspeptin (KISS1R) small molecule agonists, calcium flux assay in KISS1R-HEK293 cells (AID 1920064; active means well fitted curve in the direction sought with a large enough effect in the repeat runs; an effect the other way counts as inactive or inconclusive)
How it was run: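 Stable human KISS1R HEK293 line; 18 h plating, 37 C/5% CO2; calcium dye 1 h 37 C; compound pin transfer; kinetic fluorescence Ex/Em 480/540, 3 min.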

[5] = G protein-coupled receptor (GPCR) small molecule agonists, calcium flux assay: HEK293 wild type cell line counter screen (AID 1920065)
How it was run: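 Kinetic fluorescence at Ex/Em 480/540, recorded every second over 3 min, served as the read-out after compound addition. Each compound was tested at 15 concentrations in triplicate on cells pre-loaded with calcium dye for 1 h.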

[6] = p53 small molecule agonists, cell-based qHTS assay with human liver microsomes (AID 1963577);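 further: p53 response element beta-lactamase reporter cells with liver microsomes plus NADPH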
How it was run: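 In this qHTS, p53 response-element beta-lactamase cells receive test compound together with a microsome/NADPH activating system (0.5 mg/mL final each) and are incubated 16 h at 37 C before LiveBLAzer fluorescence detection.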

[7] = p53 small molecule agonists, cell-based qHTS assay with rat liver microsomes (AID 1963578)
How it was run: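 Agonist mode in p53RE-bla reporter cells, with compounds co-incubated 16 h at 37 C alongside 0.5 mg/mL rat liver microsomes and 0.5 mg/mL NADPH (final), followed by a 2 h LiveBLAzer detection step.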

[8] = p53 small molecule agonists, cell-based qHTS assay with human liver microsomes: qHTS cell viability counter screen (AID 1963579); further: nearly all actives have a fitted effect of over 45% in size
How it was run: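 Metabolically activated exposure: compounds, human liver microsomes and NADPH (0.5 mg/mL final apiece) were added to p53RE-bla cells seeded 5 h earlier, left 16 h at 37 C, and then assessed for viability by CellTiter-Glo luminescence.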

[9] = p53 small molecule agonists, cell-based qHTS assay with rat liver microsomes: qHTS cell viability counter screen (AID 1963580); further: nearly all actives have a fitted effect of over 45% in size
How it was run: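 In HCT-116 cells carrying a p53 response element-bla reporter, compounds were metabolically activated in situ by rat liver microsomes with NADPH over 16 h. Cell ATP content then served as the cytotoxicity measure.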

[10] = p53 small molecule agonists, cell-based qHTS assay (AID 1963582; active means well fitted activation curve with a large enough effect in the signal ratio in the repeat runs, not every such curve was filed as active; the % refers to the signal ratio; further: potency means the concentration at half of the fitted maximal effect)
How it was run: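 Reporter line: p53RE-bla. Pre-incubation 5 h, 37 C, 5% CO2; compound (DMSO, pin tool) 16 h, 37 C; B/G FRET substrate 2 h RT; fluorescence intensity read.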

[11] = biological target: 5-hydroxytryptamine receptor 2A (Homo sapiens) (UniProt P28223); assay: 5-hydroxytryptamine receptor 2A (HTR2A) small molecule agonists, cell-based qHTS assay (AID 1963587); further: nearly all actives have a fitted effect of over 30% in size
How it was run: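 HTR2A-CHO cells, plated 18 h at 37 C/5% CO2, dye-loaded 1 h at 37 C; compounds in DMSO added by pin tool (agonist mode). Intracellular calcium flux read as kinetic fluorescence on FDSS over 2 min at 1 s intervals.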

[12] = biological target: Muscarinic acetylcholine receptor M1 (Homo sapiens) (UniProt P11229); assay: Cholinergic receptor muscarinic 1 (CHRM1) small molecule agonists, cell-based qHTS assay (AID 1963589); further: nearly all actives have a fitted effect of over 35% in size
How it was run: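 Human M1 in stable CHO line; 18 h plating, 1 h dye load 37 C; cpd added (agonist mode); Ca2+ fluorescence kinetic read, 1 s intervals; 15 conc, 3 runs.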

[13] = cAMP Responsive Elements (CRE) small molecule agonists, cell-based qHTS assay (AID 1963590)
How it was run: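 HEK 293T CRE-bla, 2,000 cells/well, 18 h preincubation 37 C/5% CO2; cpds (DMSO) pinned, 3 h; LiveBLAzer B/G FRET substrate, 2 h RT.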

[14] = cAMP Responsive Elements (CRE) small molecule antagonists, cell-based qHTS assay (AID 1963591; active means well fitted inhibition curve with a large enough effect in the signal ratio in the repeat runs, not every such curve was filed as active; the % refers to the signal ratio)
How it was run: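 Beta-lactamase reporter read by FRET substrate (LiveBLAzer B/G) after 2 h at room temperature. CRE-bla HEK293T cells had received compound plus 0.25 uM (final) NKH477 for 3 h at 37 °C.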

[15] = biological target: Beta-2 adrenergic receptor (Homo sapiens) (UniProt P07550); assay: Adrenergic beta2 receptor (ADRB2) small molecule antagonists, cell-based qHTS assay (AID 1963592); further: series mostly up to about 92 µM; nearly all actives have a fitted effect of over 50% in size
How it was run: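 Cells (CHO, stable ADRB2 overexpression) incubated 18-20hr at 37C; compounds added from DMSO; agonist mix (1nM isoproterenol, 100uM IBMX, 25uM Ro-20-1724) added; 0.5hr RT; d2-cAMP and anti-cAMP-cryptate added; 1hr RT; 665/615 nm read.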

[16] = biological target: Beta-2 adrenergic receptor (Homo sapiens) (UniProt P07550); assay: Adrenergic beta2 receptor (ADRB2) small molecule agonists, cell-based qHTS assay (AID 1963593);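 further: CHO cells stably overexpressing human ADRB2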
How it was run: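 CHO cells stably over-expressing ADRB2 were plated overnight at 37C, then dosed with compounds plus a stimulation mix containing 100uM IBMX and 25uM Ro-20-1724 for 0.5hr at room temperature. cAMP was measured by HTRF competition, 1hr.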

[17] = biological target: D(2) dopamine receptor (Homo sapiens) (UniProt P14416); assay: Dopamine D2 receptor (DRD2) small molecule agonists, cell-based qHTS assay (AID 1963594); further: nearly all actives have a fitted effect of over 35% in size
How it was run: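 HEK293 cells stably expressing DRD2 were cultured 24 h at 37 C, then given Ro20-1724 (0.1 mM final) and compounds for 10 min at room temperature. NKH477 (200nM) was then added for 30 min. cAMP was read by HTRF.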

[18] = biological target: D(2) dopamine receptor (Homo sapiens) (UniProt P14416); assay: Dopamine D2 receptor (DRD2) small molecule antagonists, cell-based qHTS assay (AID 1963595; active means well fitted inhibition curve with a large enough effect in the signal ratio in the repeat runs, with a control signal flat; the % refers to the signal ratio; further: potency means the concentration at half of the fitted maximal effect)
How it was run: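 Stable D2 receptor HEK293 line, 24 h after seeding. Compound preincubated 10 min, then quinpirole (12 nM) with forskolin analogue NKH477 (200 nM), 30 min, room temperature. Detection by time-resolved FRET of cAMP.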

[19] = biological target: Muscarinic acetylcholine receptor M1 (Homo sapiens) (UniProt P11229); assay: Cholinergic receptor muscarinic 1 (CHRM1) small molecule antagonists, cell-based qHTS assay (AID 1963588); further: nearly all actives have a fitted effect of over 40% in size
How it was run: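 CHRM1-CHO calcium-flux assay, antagonist mode. Cells were seeded 18 h, dye-loaded 1 h at 37 C and given compound for 5 min at RT, then acetylcholine was added at 50nM. FDSS fluorescence was read 3 min; 15 concentrations, three runs.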

[20] = biological target: 5-hydroxytryptamine receptor 2A (Homo sapiens) (UniProt P28223); assay: 5-hydroxytryptamine receptor 2A (HTR2A) small molecule antagonists, cell-based qHTS assay (AID 1963586); further: nearly all actives have a fitted effect of over 45% in size
How it was run: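 Antagonist-mode intracellular calcium assay: DOI (4 nM) added after 5 min compound pre-incubation at room temperature to dye-loaded HTR2A-CHO cells. Fluorescence followed for 3 min, sampled every second.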

Measured: Potency

Gonadotropin-releasing hormone receptor (Homo sapiens), sequence (P30968 whole entry, looked up): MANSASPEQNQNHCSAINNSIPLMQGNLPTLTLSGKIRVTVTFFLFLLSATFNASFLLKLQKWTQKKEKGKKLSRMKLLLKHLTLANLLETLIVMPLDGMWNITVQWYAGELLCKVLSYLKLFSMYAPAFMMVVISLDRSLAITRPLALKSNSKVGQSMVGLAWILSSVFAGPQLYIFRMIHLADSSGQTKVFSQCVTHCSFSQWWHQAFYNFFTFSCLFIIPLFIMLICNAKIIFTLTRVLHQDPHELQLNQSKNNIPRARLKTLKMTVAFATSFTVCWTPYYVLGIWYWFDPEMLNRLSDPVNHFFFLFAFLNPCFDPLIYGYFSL
D(2) dopamine receptor (Homo sapiens), sequence (P14416 whole entry, looked up): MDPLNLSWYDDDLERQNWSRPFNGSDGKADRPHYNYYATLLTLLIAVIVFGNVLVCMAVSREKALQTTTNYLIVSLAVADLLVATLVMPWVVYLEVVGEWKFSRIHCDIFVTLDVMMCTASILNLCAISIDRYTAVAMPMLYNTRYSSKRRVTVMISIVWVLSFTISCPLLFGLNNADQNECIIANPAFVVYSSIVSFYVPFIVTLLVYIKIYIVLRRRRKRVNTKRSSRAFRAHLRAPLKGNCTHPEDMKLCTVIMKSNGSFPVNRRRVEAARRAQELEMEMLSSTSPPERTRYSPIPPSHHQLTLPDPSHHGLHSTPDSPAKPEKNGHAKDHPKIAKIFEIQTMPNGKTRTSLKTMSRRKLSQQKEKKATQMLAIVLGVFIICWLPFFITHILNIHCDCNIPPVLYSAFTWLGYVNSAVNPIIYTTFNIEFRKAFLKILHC
5-hydroxytryptamine receptor 2A (Homo sapiens), sequence (P28223 whole entry, looked up): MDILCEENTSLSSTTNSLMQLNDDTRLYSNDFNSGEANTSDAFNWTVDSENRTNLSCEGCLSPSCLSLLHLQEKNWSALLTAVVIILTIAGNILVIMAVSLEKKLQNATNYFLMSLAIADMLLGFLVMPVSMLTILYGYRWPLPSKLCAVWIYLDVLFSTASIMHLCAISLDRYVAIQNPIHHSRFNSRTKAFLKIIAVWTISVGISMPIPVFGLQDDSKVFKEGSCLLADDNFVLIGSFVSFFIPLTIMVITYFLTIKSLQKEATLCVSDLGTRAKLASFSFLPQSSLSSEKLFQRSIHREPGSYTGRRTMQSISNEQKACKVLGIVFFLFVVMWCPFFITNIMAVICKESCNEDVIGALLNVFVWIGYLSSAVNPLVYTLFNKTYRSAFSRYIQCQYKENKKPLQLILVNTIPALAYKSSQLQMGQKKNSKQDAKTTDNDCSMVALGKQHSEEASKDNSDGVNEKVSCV
KiSS-1 receptor (Homo sapiens), sequence (Q969F8 whole entry, looked up): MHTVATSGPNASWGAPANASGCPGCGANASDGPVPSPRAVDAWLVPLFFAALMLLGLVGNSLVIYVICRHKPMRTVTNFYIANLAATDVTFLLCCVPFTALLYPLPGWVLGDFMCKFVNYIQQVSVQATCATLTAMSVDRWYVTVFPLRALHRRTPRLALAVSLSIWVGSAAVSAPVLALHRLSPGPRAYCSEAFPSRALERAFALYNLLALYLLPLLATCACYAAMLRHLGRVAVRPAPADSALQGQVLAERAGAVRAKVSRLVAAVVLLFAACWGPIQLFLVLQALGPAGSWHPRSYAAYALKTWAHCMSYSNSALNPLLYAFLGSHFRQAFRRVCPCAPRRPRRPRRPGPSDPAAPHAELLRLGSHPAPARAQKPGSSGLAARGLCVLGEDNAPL
Muscarinic acetylcholine receptor M1 (Homo sapiens), sequence (P11229 whole entry, looked up): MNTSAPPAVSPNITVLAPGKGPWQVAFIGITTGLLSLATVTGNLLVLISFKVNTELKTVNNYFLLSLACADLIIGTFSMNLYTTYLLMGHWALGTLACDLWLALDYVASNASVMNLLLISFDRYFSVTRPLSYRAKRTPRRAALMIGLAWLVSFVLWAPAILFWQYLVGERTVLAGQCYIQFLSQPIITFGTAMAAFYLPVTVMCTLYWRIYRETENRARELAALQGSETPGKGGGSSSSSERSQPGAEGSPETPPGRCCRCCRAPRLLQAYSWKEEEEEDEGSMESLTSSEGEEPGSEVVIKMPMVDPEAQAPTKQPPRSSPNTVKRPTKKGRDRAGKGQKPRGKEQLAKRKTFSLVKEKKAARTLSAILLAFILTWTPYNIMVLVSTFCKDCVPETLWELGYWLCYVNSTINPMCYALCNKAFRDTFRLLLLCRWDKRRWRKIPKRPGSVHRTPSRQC
Beta-2 adrenergic receptor (Homo sapiens), sequence (P07550 whole entry, looked up): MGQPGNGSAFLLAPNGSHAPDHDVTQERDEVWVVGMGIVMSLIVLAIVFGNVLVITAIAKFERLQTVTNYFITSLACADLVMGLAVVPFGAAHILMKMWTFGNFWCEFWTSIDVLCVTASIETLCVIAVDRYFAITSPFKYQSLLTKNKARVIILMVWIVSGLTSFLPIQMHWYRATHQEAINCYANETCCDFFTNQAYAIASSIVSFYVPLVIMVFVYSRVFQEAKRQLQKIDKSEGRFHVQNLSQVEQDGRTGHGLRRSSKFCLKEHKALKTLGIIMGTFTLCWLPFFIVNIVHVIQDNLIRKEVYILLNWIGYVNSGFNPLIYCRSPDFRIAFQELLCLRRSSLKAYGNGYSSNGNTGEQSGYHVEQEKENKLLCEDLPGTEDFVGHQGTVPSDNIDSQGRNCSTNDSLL

Cc1nc2n(c(=O)c1CCN1CCC(C(=O)c3ccc(F)cc3)CC1)CCS2
active: [18] 0.0668 µM
not listed: [19] | [20]
inactive: all other assays above

COC(=O)CCCCC(CCSS/C(CCO)=C(\C)N(C=O)Cc1cnc(C)nc1N)SC(C)=O (centres undefined)
not listed: [20]
inactive: all other assays above

N[C@@H](Cc1cc(I)c(O)c(I)c1)C(=O)O
not listed: [11] | [16] | [17]
inactive: all other assays above

CCCCCCCCN1CCCC1=O
not listed: [12] | [15] | [19]
inactive: all other assays above

CCCCCCC(O)CCCCCCCCCCC(=O)OC (centres undefined)
not listed: [13] | [18] | [19]
inactive: all other assays above

OCCCCCCO
active: [10] 41.3 µM
not listed: [12] | [15] | [16] | [19]
inactive: all other assays above

COc1cc(S(=O)(=O)O)c(C)cc1N=Nc1c(O)ccc2cc(S(=O)(=O)O)ccc12
active: [1] 24.3 µM
not listed: [11] | [15] | [16] | [17] | [18]
inactive: all other assays above
